KCNQ2 inh = rat KCNQ2 potassium channel inhibitors, primary screen, cell-based, CHO-K1, FluxOR thallium flux, B-score | 20 min; stronger effect = lower value | B-score at 10 µM | 310,000 tested, 1.1% active | AID 2156, 2009;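 active = fluorescence ratio B-score at most minus 3 library SDs, with starting brightness B-score within 2 library SDs, cut at about -5.5 in these data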
KCNQ2 enhance = potentiators of rat KCNQ2 potassium channel; B-score at 10 µM; Potassium voltage-gated channel subfamily KQT member 2 (Rattus norvegicus), O88943; AID 2239, 2010; 310,000 tested, 0.54% active; CHO-K1 KCNQ2, FluxOR thallium flux fluorescence; stronger effect = higher value;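 active = fluorescence ratio B-score at least 3 SD of library B-scores, with initial fluorescence B-score within 3 of them, cut at about 5.3 in these data; same plate scores as AID 2156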;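 also: B-score of peak minus minimum over baseline fluorescence ratio after K+ and Tl+ stimulus; positive B-score means potentiation of KCNQ2 with more thallium influx and brighter signal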
Kir21 confirm = mouse Kir2.1 channel blockers, retest, confirmation, cell-based, FluxOR thallium flux, duplicate. shares compounds with KCNQ2 enhance. Kir2.1-expressing cells, FluxOR thallium flux fluorescence; stronger effect = lower value. Tl flux remaining, % of negative control (stronger effect = lower value), % at 10 µM. 2,300 tested, 41% active. AID 2032, 2009;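 active = Primary-screen hit whose thallium flux fell at least 3 control SD below untreated wells in both duplicates, with normal baseline fluorescence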;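 also: 0% = blank wells without stimulus and 100% = stimulated no-compound controls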
HEK293 ctr = counter-screen for Kir2.1 inhibitors: effect in parental HEK293 cells. 2,300 tested, 19% active. FluxOR signal as % of negative control (100 = no effect), % at 10 µM. FluxOR thallium flux fluorescence; 0% = unstimulated blank wells. shares compounds with KCNQ2 enhance;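 active = dye signal at least 3 control SD above or below untreated wells in both duplicates, raw fluorescence within 3, either direction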;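 also: percent is based on the flux ratio of peak minus minimum fluorescence over baseline F0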
CHO-K1 Tl ctr = nonspecific thallium flux increase in parental CHO-K1, confirmation, counter-screen for KCNQ2 potentiator project, cell-based, FluxOR thallium flux, duplicate | shares compounds with KCNQ2 enhance | parental CHO-K1 cells, FluxOR thallium flux fluorescence; zero = vehicle mean+3SD, 100% = vehicle-minus-blank window | activity increase over 3SD of controls, % at 10 µM | 1,200 tested, 43% active;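 active = signal rise of at least 3 SD above the untreated control mean, in both duplicate wells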;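 also: counter screen of KCNQ2 potentiator hits so any rise reflects channel-independent effects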
KCNQ1 sel pot = human KCNQ1 channel potentiation off-target, confirmation, selectivity assay for KCNQ2 potentiator project, cell-based, CHO, FluxOR thallium flux; shares compounds with KCNQ2 enhance; CHO KCNQ1 stable, FluxOR thallium flux fluorescence; beyond 3SD, as % of vehicle-control signal; activation over 3SD threshold, % at 10 µM; 1,200 tested, 28% active; AID 2283, 2010;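 active = fluorescence ratio rise of at least 3 SD of vehicle wells above their mean, in both replicate wells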;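 also: 0% = vehicle mean plus 3 SD and 100% = vehicle minus unstimulated blank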
Target sequence (P51787 whole entry, looked up): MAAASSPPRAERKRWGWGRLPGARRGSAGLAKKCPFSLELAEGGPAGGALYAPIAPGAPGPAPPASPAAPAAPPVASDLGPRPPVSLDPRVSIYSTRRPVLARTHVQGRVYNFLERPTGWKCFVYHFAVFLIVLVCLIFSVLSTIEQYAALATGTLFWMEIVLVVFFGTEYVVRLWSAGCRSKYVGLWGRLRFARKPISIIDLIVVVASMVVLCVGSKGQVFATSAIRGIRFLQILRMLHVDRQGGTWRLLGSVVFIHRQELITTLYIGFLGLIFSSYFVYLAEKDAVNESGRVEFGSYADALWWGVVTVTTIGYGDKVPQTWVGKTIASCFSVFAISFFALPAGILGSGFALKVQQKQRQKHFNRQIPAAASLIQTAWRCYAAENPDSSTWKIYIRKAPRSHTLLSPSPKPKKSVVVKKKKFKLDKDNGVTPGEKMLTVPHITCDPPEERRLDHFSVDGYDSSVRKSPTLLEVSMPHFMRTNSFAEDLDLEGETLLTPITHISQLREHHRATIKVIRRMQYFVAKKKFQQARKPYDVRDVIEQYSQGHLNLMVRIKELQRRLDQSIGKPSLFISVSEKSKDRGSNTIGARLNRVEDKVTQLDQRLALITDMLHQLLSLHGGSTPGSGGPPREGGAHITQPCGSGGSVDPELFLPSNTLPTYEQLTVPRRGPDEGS
KCNQ2 pot conf = rat KCNQ2 channel potentiators, confirmation, cell-based, CHO, FluxOR thallium flux, duplicate | shares compounds with KCNQ2 enhance | CHO-KCNQ2 cells, FluxOR thallium flux fluorescence | potentiation, less the hit threshold, % at 10 µM | 1,200 tested, 68% active | AID 2287, 2010;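 active = fluorescence ratio rising 3 SD or more over the vehicle control mean in both replicates, plus primary screen hit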;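 also: peak minus minimum thallium fluorescence divided by baseline after K/Tl stimulus; 0% = vehicle mean plus 3 SD and 100% = vehicle minus unstimulated blank difference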
Kir2-1 sel = mouse Kir2.1 channel activation off-target, confirmation, selectivity assay for KCNQ2 potentiator project, cell-based, HEK293, FluxOR thallium flux; activity over 3SD threshold, % at 10 µM; HEK293 Kir2.1, FluxOR thallium flux fluorescence; 1,200 tested, 2% active; shares compounds with KCNQ2 enhance;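 active = fluorescence ratio rise of at least 3 SD above the vehicle-control mean, seen in both replicates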;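 also: 0% = vehicle mean plus 3 SD and 100% = vehicle minus no-stimulus blank window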
KCNQ2 W236L MoA = potentiators of retigabine-insensitive KCNQ2 W236L, mechanism study for KCNQ2 potentiator project, cell-based, rat KCNQ2 W236L, CHO, automated patch clamp; shares compounds with KCNQ2 enhance; automated patch clamp current; current increase over 3SD of negative controls (%), stronger effect = higher value, % at 25 µM; 940 tested, 10% active;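 active = current increase at least 3 SD of the untreated controls above them in both duplicate recordings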
Starred values were filed as active, the others as inactive; i = inactive; . = not tested or not shown. Most compounds without a hit are left out; they make up all but 1.6% or so of the library.

SMILES | KCNQ2 inh | KCNQ2 enhance | Kir21 confirm | HEK293 ctr | others
Cc1ccc(C)c(NC(=O)Cc2nc(CNCC(C)C)cs2)c1 | i | . | . | .
CC(C)O/C(=N\S(=O)(=O)c1ccc(Cl)cc1)c1ccccc1 | i | . | 66%* | i
C=CCc1ccc(OCCN2CCc3ccccc3C2)c(OC)c1 | i | 0.84 | 20%* | i
COC(=O)c1ccc(N2C(=O)C3CC=CC(C)C3C2=O)cc1 (stereo unspecified) | i | 1.3 | . | .
O=C(O)/C=C/C(=O)N1CCN(c2cccc(Cl)c2)CC1 | i | 0.11 | i | i
CCN(c1nc(C)cc(OC)n1)S(=O)(=O)c1ccccc1 | i | . | 56%* | 74%*
Cc1nn(C)c(C(=O)N/N=C/c2ccccn2)c1[N+](=O)[O-] | i | 0.06 | . | .
COc1ccc(CCNC(=O)CN2C(=O)COc3ccc(S(=O)(=O)N4CCCC4)cc32)c(OC)c1 | i | 0.46 | . | .
COc1ccccc1C(=O)N(CCN(C)C)c1nc2cc(C)cc(C)c2s1 | i | . | . | .
CC1CC(C)CN(C(=O)C2CCN(C(=O)Nc3ccccc3)CC2)C1 (stereo unspecified) | i | 0.54 | . | .
CCOC(=O)c1c(NC(=O)CCNCc2ccco2)sc2c1CCC2 | i | . | 28%* | i
CC(=O)N1c2ccccc2C(C)(c2ccccc2)CC1(C)C (stereo unspecified) | i | . | . | .
Cc1[nH][nH]c(=O)c1C(c1ccc(-c2cccc(Cl)c2)o1)c1c(C)[nH][nH]c1=O | -5.9* | -5.9 | i | i
Cc1ccc(NC(CC(=O)c2ccccc2)c2ccc(F)cc2)cc1 (stereo unspecified) | i | . | . | .
COc1cccc(CNC(=O)CSCc2cnn(-c3ccccc3)c2-n2cccc2)c1 | i | . | i | i
c1ccc2c(c1)ccc1ncccc12 | i | 0.05 | . | .
Oc1ccc(Nc2nc(N3CCCC3)c3ccccc3n2)cc1 | i | . | 48%* | i
Cc1ccc(C)c(S(=O)(=O)NCC(=O)Nc2ccc3c(c2)OCO3)c1 | i | 0.19 | . | .
COc1ccc(-c2cc(C(=O)N3CCCCC3)c3ccccc3n2)cc1 | i | . | . | .
CC1=C(C(=O)Nc2ccc(C)cn2)C(c2cnn(C)c2)C2=C(CCCC2=O)N1 (stereo unspecified) | i | 0.36 | . | .
Cc1cccc(N2CCN(C(=O)C(Cc3ccccc3)NC(N)=O)CC2)c1C (stereo unspecified) | i | 0.13 | . | .
COCc1cc(C)nc(N/N=C/c2ccc(Cl)c(Cl)c2)c1C#N | i | 1.3 | . | .
Cc1cccc(C)c1NS(=O)(=O)c1ccc(-c2cnc(C3CC3)o2)cc1 | i | . | . | .
CC1CCc2[nH]c3ccc(C(=O)N4CCCC(C(F)(F)F)C4)cc3c2C1 (stereo unspecified) | i | . | . | .
Cc1cc(C)c(C)c(S(=O)(=O)NCC(=O)O)c1C | i | 0.38 | . | .
SMILES | KCNQ2 inh | KCNQ2 enhance | Kir21 confirm | HEK293 ctr | others
CC(NC(=O)CC1CCCCC1)c1ccccc1 (stereo unspecified) | i | 5.3* | i | i | CHO-K1 Tl ctr=-1;KCNQ1 sel pot=-18;KCNQ2 pot conf=7.1*;Kir2-1 sel=-40;KCNQ2 W236L MoA=i
CN(C)CCCOc1ccc(C(C)(C)c2ccccc2)cc1 | i | . | 36%* | i
COc1ccc(S(=O)(=O)NN(C)c2ncc(C(F)(F)F)cc2Cl)cc1 | i | . | 61%* | i
COc1ccccc1-c1c(C(F)(F)F)oc2cc(OC(=O)c3ccc([N+](=O)[O-])cc3)ccc2c1=O | i | . | . | .
CCOC(=O)c1cc(CC)sc1NC(=O)COC | i | . | . | .
CC(=O)N(C(C)=O)n1c(C)nc2sc3c(c2c1=O)CCCC3 | i | 1.3 | . | .
COc1ccccc1N1CCN(Cc2ccc(O)c3ncccc23)CC1 | i | 6.5* | i | 126%* | CHO-K1 Tl ctr=-5;KCNQ1 sel pot=-22;KCNQ2 pot conf=3.8*;Kir2-1 sel=-45;KCNQ2 W236L MoA=i
CCCCN(C(=O)c1ccc(C#N)cc1)c1c(N)n(CCC)c(=O)[nH]c1=O | i | . | . | .
COc1ccc(C2CC(=O)OC3=C2C(=O)CC(C)(C)C3)c(OC)c1 (stereo unspecified) | i | 0.09 | . | .
O=C(O)c1ccc2nc(-c3ccco3)c(-c3ccco3)nc2c1 | i | . | . | .
c1ccc(CCN=C2CCCc3c2[nH]c2ccccc32)cc1 | i | . | 20%* | 70%*
COc1ccc(Cn2nnnc2C(C(C)C)N(Cc2ccco2)Cc2cccs2)cc1 (stereo unspecified) | i | . | . | .
CCCc1cnc(NCCNCC(O)COc2ccc(Cl)c(Cl)c2)nc1 (stereo unspecified) | i | . | 68%* | i
C/C(N)=C(/C#N)C(=O)CSc1nc2ccccc2c(=O)n1Cc1ccc(F)cc1 | i | 5.5* | i | 167%* | CHO-K1 Tl ctr=-8;KCNQ1 sel pot=16*;KCNQ2 pot conf=3.4*;Kir2-1 sel=-37;KCNQ2 W236L MoA=i
Cc1ccc(CN2CCC(=O)N2)cc1 | i | . | . | .
Cc1cc(OCc2cc(C(=O)N(Cc3nccn3C)C(C)C)no2)cc(C)c1Cl | i | 1.1 | . | .
Cc1cccc(N(C(=O)CNC(=O)c2ccco2)C(C(=O)NCC2CCCO2)c2ccccc2)c1 (stereo unspecified) | i | 0.39 | . | .
COCCN1C(=S)N[C@@H](c2cccc(F)c2)C(C(=O)OC)=C1C | i | . | 41%* | i
CC(O)CNCCCOc1cccc(Oc2ccccc2)c1 (stereo unspecified) | i | 2.4 | 14%* | i
Cc1cc(F)ccc1S(=O)(=O)Nc1ccccc1C(=O)Nc1ccccc1N1CCOCC1 | i | . | . | .
Nc1c(Cl)cc(-c2csc(N3CCCC3c3nc4cc(Cl)c(N5CCCCC5)cc4n3CCCO)n2)cc1Cl (stereo unspecified) | i | 20* | i | i | CHO-K1 Tl ctr=-13;KCNQ1 sel pot=-50;KCNQ2 pot conf=38*;Kir2-1 sel=-23;KCNQ2 W236L MoA=i
COC(=O)c1ccc(COc2ccccc2/C=C(\C#N)C(=O)Nc2ccc(C)cc2C)cc1 | i | . | . | .
Cc1ccc(SCc2c(C#N)c3ccccc3n2C)cc1 | i | . | i | i
N#Cc1nc(Cc2cccc3ccccc23)oc1N1CCOCC1 | i | 0.03 | . | .
